The supplement of paper PMC13380429

Tested on: Vero E6 infected with SARS-CoV-2
Assay: inhibition of SARS-CoV-2 cytopathic effect; higher = more antiviral protection, active = above 15
Details: 48 h

Measured: inhibition of SARS-CoV-2 cytopathic effect

CS(=O)(=O)c1ccc(-c2nnc(/C=C/c3nnc(-c4ccc(C#N)cc4)o3)n2-c2ccccc2Cl)nc1
inactive: 1 nM 0.69% | 8.33 nM 0.31% | 100 nM -0.3% | 833.33 nM -2.5% | 10000 nM 2.17%

C[C@H](Cc1ccc(O)c(O)c1)[C@@H](C)Cc1ccc(O)c(O)c1 [masoprocol]
inactive: 1 nM -3.87% | 8.33 nM 1.69% | 100 nM 2.75% | 833.33 nM -1.7% | 10000 nM 12%

O=C(Oc1cc(S(=O)(=O)c2ccccc2)ccc1[N+](=O)[O-])c1ccc(Cl)cc1
inactive: 1 nM 0.83% | 8.33 nM 0.6% | 100 nM -2.99% | 833.33 nM -0.23% | 10000 nM -0.09%

O=C1C(=C(O)/C=C/c2ccc(O)cc2)C(=O)[C@@](O)([C@@H]2O[C@H](CO)[C@@H](O)[C@H](O)[C@H]2O)C(=O)[C@H]1[C@@H]1O[C@H](CO)[C@@H](O)[C@H](O)[C@H]1O
inactive: 1 nM 0.73% | 8.33 nM -1.02% | 100 nM -0.24% | 833.33 nM -0.74% | 10000 nM -2.44%

c1ccc(C(NCCNC(c2ccccc2)c2ccccc2)c2ccccc2)cc1
inactive: 1 nM -3.48% | 8.33 nM -3.4% | 100 nM 3.81% | 833.33 nM 2.97% | 10000 nM -0.01%

C[C@@H](NC(=O)c1ncnc(N)c1Cl)c1ncc(C(=O)Nc2cc(C(F)(F)F)c(Cl)cn2)s1
inactive: 1 nM -0.01% | 8.33 nM 6.23% | 100 nM 4.35% | 833.33 nM 4.42% | 10000 nM -1.31%

COc1ccc2c(OCc3nnc4ccc(-c5ccccc5)nn34)ccnc2c1
inactive: 1 nM 1.19% | 8.33 nM -0.48% | 100 nM 0.42% | 833.33 nM -0.17% | 10000 nM 1.81%

O=C(NCCCCCCNC(=O)ON=C1CCCCC1)ON=C1CCCCC1
inactive: 1 nM 2.1% | 8.33 nM 0.56% | 100 nM 1.93% | 833.33 nM 2.74% | 10000 nM 2.7%

CNc1cc(OC)c(C(=O)NC2CCN(Cc3ccccc3)C2C)cc1Cl (stereo not given) [nemonapride]
inactive: 1 nM -1.01% | 8.33 nM 2.19% | 100 nM 0.65% | 833.33 nM -1.52% | 10000 nM 2.33%

COc1ccc(C(=O)Nc2sc3c(c2C(N)=O)CCCC3)cc1OC
inactive: 1 nM -0.36% | 8.33 nM -0.47% | 100 nM -3.78% | 833.33 nM -0.85% | 10000 nM 0.05%

O=C(CCCCCCC(=O)Nc1ccccc1)NO [vorinostat]
inactive: 1 nM -0.07% | 8.33 nM 0.67% | 100 nM -0.77% | 833.33 nM -5.85% | 10000 nM -23.6%

CC(=O)N(O)[C@@H]1c2cc(C#N)ccc2OC(C)(C)[C@H]1O
inactive: 1 nM -2.54% | 8.33 nM 0.31% | 100 nM 1.05% | 833.33 nM 0.36% | 10000 nM 3.02%

COc1cccc2c1C(=O)c1c(O)c3c(c(O)c1C2=O)C[C@@](O)(C(=O)CO)C[C@@H]3O[C@H]1C[C@H](N)[C@H](O[C@@H]2CCCCO2)[C@H](C)O1 [pirarubicin]
inactive: 1 nM -1.57% | 8.33 nM -0.32% | 100 nM -0.19% | 833.33 nM -1.24% | 10000 nM -2.07%

NC1(Cc2ccc(Cl)cc2)CCN(c2ncnc3[nH]ccc23)CC1
inactive: 1 nM -1.05% | 8.33 nM 0.05% | 100 nM -0.65% | 833.33 nM 0.89% | 10000 nM -9.28%

CCn1cnc(C(=O)NC)c1C(=O)NC [ethimizol]
inactive: 1 nM -1.81% | 8.33 nM 0.39% | 100 nM -1.18% | 833.33 nM 1.42% | 10000 nM 1.32%

C#C[C@]1(OC(C)=O)CC[C@H]2[C@@H]3CCC4=CC(=NO)CC[C@@H]4[C@H]3CC[C@@]21CC (mixture of isomers) [norgestimate]
inactive: 1 nM -3.21% | 8.33 nM 0.96% | 100 nM 1.62% | 833.33 nM -2.37% | 10000 nM -3.22%

N#CSc1cc(SC#N)c(N)nc1N
inactive: 1 nM -1.78% | 8.33 nM 0.62% | 100 nM 3.56% | 833.33 nM 0.7% | 10000 nM 11.2%

Cc1cc(C(=O)N2Cc3cnn(C)c3Nc3ccccc32)ccc1CNC(=O)N1CCC[C@H]1C(=S)N1CCCN(C)CC1
inactive: 1 nM -0.76% | 8.33 nM -1.38% | 100 nM -3.62% | 833.33 nM -1.74% | 10000 nM -2.86%
